Measurements from PubChem BioAssay (NCI).
Compounds without any hit were thinned out: in the full panel of roughly 83,000, 20% have a hit.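 Percent growth is the endpoint: 0 to 100 indicates growth inhibition (40 means 60% inhibition), 0 means no net growth, and negative values indicate cell death.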 A number with no mark means an inactive call. The source made the active and inactive calls. The calls were made as follows: active = growth percent below 10; inactive = the rest.

Test system: OVCAR-4 ovarian
Test: NCI-60 one-dose screen, 48 h (100 = growth as untreated, 0 = no growth, -100 = all killed)
Conditions: 10 µM unless noted

| SMILES | growth |
| --- | --- |
| CS(=O)(=O)c1ccc(-c2nn(-c3ccccc3)cc2/C=N/NC(=O)c2ccncc2)cc1 | 104% |
| CC(C)=CCc1c2c(c(O)c3c1O[C@]14C(=C[C@@H]5C[C@H]1C(C)(C)O[C@@]4(C/C=C(/C)C(=O)O)C5=O)C3=O)CC(O)C(C)(C)O2 (some centres undefined) | 18.7% |
| C=C(C)C(=O)O[C@H]1C[C@@]2(C)OC(=CC2=O)/C(CO)=C\[C@H]2OC(=O)C(=C)[C@H]12 | 17.4% |
| COc1ccc(-c2nnc(SCc3ccc(O)c4ncccc34)o2)cc1 | 24.5% |
| Nc1ccc(-c2nnc(SCc3ccc(O)c4ncccc34)n2-c2ccccc2)cc1 | 12.4% |
| CC(C)N=C(N/C(N)=N/c1nc2ccccc2s1)NC(C)C | 93.6% |
| CN1CCN(Cc2ccc(NC(=O)c3cncc(C#Cc4cnc5ccc(NC6CCOCC6)nn45)c3)cc2C(F)(F)F)CC1 | -29.1% (active) |
| COc1cc(/C=C/C(=O)c2ccc(NC(=O)CSc3nnc(-c4ccc5nc(-c6ccccc6)[nH]c5c4)o3)cc2)cc(OC)c1OC | 99.5% |
| CC(=O)c1ccc(NC(=O)COc2ccc(C3SCC(=O)N3c3ccc(Br)cc3)cc2)cc1 (centres undefined) | 103% |
| COc1ccc(Cn2cc3c(c2-c2ccccc2)CCCc2cnoc2-3)cc1 | 90.2% |
| O=C(CSc1ccc(-c2nc3ccccc3[nH]2)cn1)N1CCN(c2ccccc2F)CC1 | 24.2% |

Test system: SK-OV-3 ovarian
Test: as above
Conditions: 10 µM unless noted

| SMILES | growth |
| --- | --- |
| Cc1ccc(NC(=O)c2ccc(CN3CCN(C)CC3)c(C(F)(F)F)c2)cc1Oc1ccc(-c2[nH]nc3ncnc(N)c23)cc1 | 97% |
| COc1ccc([C@H]2c3[nH]c4ccccc4c3C[C@@H]3C(=O)N(C4CCN(Cc5ccccc5)CC4)CC(=O)N23)c(OC)c1 | 93% |
| IP(CCCSc1n(Cc2ccc3ccccc3c2)c(-c2ccccc2)c(-c2ccccc2)[n+]1Cc1ccc2ccccc2c1)(c1ccccc1)(c1ccccc1)c1ccccc1 | 29.4% |
| O=C1NC(=O)c2c1c1c3ccccc3ccc1c1[nH]c3ccccc3c21 | 2.2% (active) |
| COc1cc(/C=N/n2cnc3oc(-c4ccccc4)cc3c2=N)cc(CN2CCN(C)CC2)c1O | 91.3% |
| COC1=C(c2ccccc2)C(=O)C(OC)=C(c2ccccc2)C1=O | 81.2% |
| Cc1ccc(-c2csc(N/N=C/c3nc4ccccc4n3C3CC3)n2)cc1 | 120% |
| CC(C)=CCc1c(O)c(CC=C(C)C)c2c(c1O)C(=O)C1=C[C@@H]3C[C@H]4C(C)(C)O[C@@](C/C=C(\C)C(=O)O)(C3=O)[C@@]14O2 | 42.4% |
| CN1CCN(c2nc(-c3csc(-c4ccncc4)n3)cc3ccccc23)CC1 | 86.4% |
| CN1C(=O)N(C)C2C1NN=c1s/c(=C\c3ccccn3)c(=O)n12 (centres undefined) | 110% |
| CC(C)SC1=NC(=C(C(=N1)NC2=ClC=CC=C2)C#N)C3=CC=CC=C3 | 88.5% |
| CC(=O)NC(C)(C)C(=O)N[C@@H](C)C(=O)NC(C)(C)C(=O)N[C@@H](C)C(=O)NC(C)(C)C(=O)N[C@@H](C)C(=O)N[C@@H](CCC(N)=O)C(=O)NC(C)(C)C(=O)N[C@H](C(=O)NC(C)(C)C(=O)NCC(=O)N[C@@H](CC(C)C)C(=O)NC(C)(C)C(=O)N1CCC[C@H]1C(=O)N[C@H](C(=O)NC(C)(C)C(=O)NC(C)(C)C(=O)N[C@@H](CCC(N)=O)C(=O)N[C@@H](CCC(N)=O)C(=O)N[C@H](CO)CC1CCCCC1)C(C)C)C(C)C | 45.1% [5 µM] |
| Clc1ccc(-c2csc(N/N=C/c3nc4ccccc4n3C3CC3)n2)cc1 | 108% |
| O=C(NCCCNc1cc(-c2cn(-c3ccccc3)nc2-c2cccc(O)c2)ccn1)Nc1cc(C(F)(F)F)cc(C(F)(F)F)c1 | 89.3% |
| COc1ccc(-c2ccc3c4c(cccc24)C(=O)N(N2C(=O)c4cccc5cccc(c45)C2=O)C3=O)cc1 | 100% |
| Cc1cc(C(=O)Nc2ccc(SC#N)cc2)c(C)o1 | 111% |
| Oc1ccc(CSc2nnc(-c3cnccn3)o2)c2cccnc12 | 9.11% (active) |
| O=C(O)c1ccc(-n2cc(CNc3ccc(Cl)cc3)c(-c3ccc(F)cc3)n2)cc1 | 110% |
| Cc1cn(-c2cc(NC(=O)c3cncc(C#Cc4cnc5ccc(OCCCS(C)(=O)=O)nn45)c3)cc(C(F)(F)F)c2)cn1 | 104% |

| SMILES | growth |
| --- | --- |
| N/C(=N\OC(=O)CSc1nc2ccccc2s1)c1ccc2ccccc2c1 | 101% |
| Nc1nc(-c2cccc([N+](=O)[O-])c2)c(N=Nc2cccc(Cl)c2)s1 | 42.7% |
| CC[C@@](C)(NC(=O)C(C)(C)NC(=O)[C@@H](NC(=O)[C@@H]1CCCN1C(=O)C(C)(C)NC(=O)[C@H](CC(C)C)NC(=O)CNC(=O)C(C)(C)NC(=O)[C@@H](NC(=O)C(C)(C)NC(=O)[C@H](CCC(N)=O)NC(=O)[C@H](C)NC(=O)C(C)(C)NC(=O)[C@H](C)NC(=O)C(C)(C)NC(=O)[C@@H]1CCCN1C(=O)C(C)(C)NC(C)=O)C(C)C)C(C)C)C(=O)N[C@@H](CCC(N)=O)C(=O)N[C@@H](CCC(N)=O)C(=O)N[C@H](CO)Cc1ccccc1 | 31.3% [4.25 µM] |
| COc1ccc(-c2nn(-c3ccccc3)cc2/C=C/C(=O)c2ccc(NC(=O)CCCCCCC(=O)NO)cc2)cc1 | 91.7% |
| Nc1ccc(-c2nnc(SCc3ccc(O)c4ncccc34)o2)cc1 | -15.3% (active) |
| O=C1Nc2ccc(Cl)cc2/C1=C/c1ccc(OCc2ccc(Br)cc2F)cc1 | 98% |
| C=C1C(=O)O[C@@H]2/C=C(/C)C3=CC(=O)[C@@](C)(C[C@H](OC(=O)/C(C)=C\C)[C@@H]12)O3 | 92.6% |
| O=C(CCCCCCN1CC(=O)N2[C@@H](c3cccc(Cl)c3)c3[nH]c4ccccc4c3C[C@H]2C1=O)NO | 51.8% |
| CS(=O)(=O)c1ccc(-c2nn(-c3ccccc3)cc2/C=N/NC(=O)c2ccncc2)cc1 | 109% |
| CC(C)=CCc1c2c(c(O)c3c1O[C@]14C(=C[C@@H]5C[C@H]1C(C)(C)O[C@@]4(C/C=C(/C)C(=O)O)C5=O)C3=O)CC(O)C(C)(C)O2 (some centres undefined) | 30.4% |
| C=C(C)C(=O)O[C@H]1C[C@@]2(C)OC(=CC2=O)/C(CO)=C\[C@H]2OC(=O)C(=C)[C@H]12 | 81.6% |
| COc1ccc(-c2nnc(SCc3ccc(O)c4ncccc34)o2)cc1 | 51.7% |
| Nc1ccc(-c2nnc(SCc3ccc(O)c4ncccc34)n2-c2ccccc2)cc1 | 8.19% (active) |
| CC(C)N=C(N/C(N)=N/c1nc2ccccc2s1)NC(C)C | 83.4% |
| CN1CCN(Cc2ccc(NC(=O)c3cncc(C#Cc4cnc5ccc(NC6CCOCC6)nn45)c3)cc2C(F)(F)F)CC1 | -22.9% (active) |
| COc1cc(/C=C/C(=O)c2ccc(NC(=O)CSc3nnc(-c4ccc5nc(-c6ccccc6)[nH]c5c4)o3)cc2)cc(OC)c1OC | 116% |
| CC(=O)c1ccc(NC(=O)COc2ccc(C3SCC(=O)N3c3ccc(Br)cc3)cc2)cc1 (centres undefined) | 105% |
| COc1ccc(Cn2cc3c(c2-c2ccccc2)CCCc2cnoc2-3)cc1 | 83.7% |
| O=C(CSc1ccc(-c2nc3ccccc3[nH]2)cn1)N1CCN(c2ccccc2F)CC1 | 95.4% |
